Calls of active or inactive are those of the source. Calls come from the whole dose curve.
Molecular target: Thyroid hormone receptor beta (Homo sapiens) (UniProt P10828)
Test: Secondary Confirmation Assay for Inhibitors of the Interaction of Thyroid Hormone Receptor and Steroid Receptor Coregulator 2, Texas Red Fluoroprobe
Conditions: TRb LBD / Texas Red SRC2 peptide fluorescence polarization
Excerpt: NIH Molecular Libraries Probe Production Network [MLPCN] NIH Chemical Genomics Center [NCGC] MLPCN Grant: DK058080 Assay Provider: R. Kip Guy, St. Jude Children's Research Hospital NCGC Assay Overview: Thyroid receptor (TR) regulates many homeostatic processes including basal metabolism, cardiovascular function, body weight, and lipid trafficking. TR modulators are potential therapeutics for obesity and hyperlipidemias but current thyroid analogs have undesirable side effects, particularly cardiac stimulation. To identify inhibitors that specifically prevent the interaction of TR with the steroid receptor coregulator 2 (SRC2), a fluorescence polarization assay was screened (Arnold et al., 2006). This assay detects the interaction of the ligand-binding domain of human TRb with a Texas Red labeled SRC2 peptide, corresponding to a 20 amino acid region of the nuclear receptor interaction domain. Small molecule inhibitors that block the interaction of TR and SRC2 are detected by a decrease in fluorescence polarization.
NCGC Assay Protocol Summary: Twenty uL/well 0.6 uM TRb and 20 nM Texas Red labeled SRC2-2 in protein buffer (20mM Tris hydrochloride, pH 7.4, 100mM NaCl, 10% glycerol, 1mM EDTA, 0.01% NP-40, 1mM DTT, 1uM T3 and 4% DMSO) was dispensed into black solid 384-well plates (Costar 3710) using a Biomek FX (Beckman Coulter) liquid handling system. Following transfer of 260 nL compound (ranging from 7 nM to 130 uM), the plates were incubated 3 hr at ambient temperature. The plates were read by an Envision (Perkin Elmer) to detect fluorescence polarization of SRC2 Texas Red (555 nm excitation and 632 nm emission). Arnold, L. A.; Estebanez-Perpina, E.; Togashi, M.; Shelat, A.; Ocasio, C. A.; McReynolds, A. C.; Nguyen, P.; Baxter, J. D.; Fletterick, R. J.; Webb, P.; Guy, R. K. A high-throughput screening method to identify small molecule inhibitors of thyroid hormone receptor coactivator binding. Sci STKE 2006, p 13.

Sequence of Thyroid hormone receptor beta (Homo sapiens) (P10828 whole entry, looked up): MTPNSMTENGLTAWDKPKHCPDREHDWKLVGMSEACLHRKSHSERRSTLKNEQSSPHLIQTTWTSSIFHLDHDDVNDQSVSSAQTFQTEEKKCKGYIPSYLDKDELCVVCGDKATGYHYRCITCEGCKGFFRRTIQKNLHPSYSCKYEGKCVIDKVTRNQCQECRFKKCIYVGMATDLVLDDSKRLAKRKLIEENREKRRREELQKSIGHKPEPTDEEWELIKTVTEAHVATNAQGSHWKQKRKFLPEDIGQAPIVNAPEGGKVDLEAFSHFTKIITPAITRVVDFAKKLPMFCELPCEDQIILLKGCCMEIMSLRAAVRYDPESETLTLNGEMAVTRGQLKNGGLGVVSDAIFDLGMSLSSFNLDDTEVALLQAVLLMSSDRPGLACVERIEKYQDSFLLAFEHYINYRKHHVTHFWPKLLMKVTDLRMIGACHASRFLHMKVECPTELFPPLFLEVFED

Compound	Potency	outcome
CCCC1CCN(C(=O)COC(=O)c2ccc(S(C)(=O)=O)c([N+](=O)[O-])c2)CC1	3.3 µM (active)	–
CS(=O)(=O)c1ccc(C(=O)OCC(=O)N2Cc3ccccc3C2)cc1[N+](=O)[O-]	3 µM (active)	–
CS(=O)(=O)c1ccc(C(=O)OCC(=O)NC2C3CC4CC(C3)CC2C4)cc1[N+](=O)[O-] (stereo not given)	1.6 µM (active)	–
CS(=O)(=O)c1ccc(-c2nnc(-c3ccccc3)s2)cc1[N+](=O)[O-]	–	inactive
O=C(COC(=O)c1cc([N+](=O)[O-])ccc1Cl)NC1C2CC3CC(C2)CC1C3 (stereo not given)	–	inactive
CS(=O)(=O)c1ccc(C(=O)OCC(=O)NC(=O)NC2CCCCC2)cc1[N+](=O)[O-]	19.1 µM (active)	–
CCN1CCN(C(=O)COC(=O)c2ccc(S(C)(=O)=O)c([N+](=O)[O-])c2)CC1C (stereo not given)	–	inactive
Cc1cc(C(=O)OCC(=O)NC(=O)C2CCCCC2)ccc1[N+](=O)[O-]	–	inactive
CCc1nc(-c2ccc(S(C)(=O)=O)c([N+](=O)[O-])c2)sc1C(=O)NC1C2CC3CC(C2)CC1C3 (stereo not given)	3 µM (active)	–
CS(=O)(=O)c1ccc(C(=O)OCC(=O)NC(=O)C2CCCCC2)cc1[N+](=O)[O-]	1.4 µM (active)	–
CS(=O)(=O)c1ccc(C(=O)OCC(=O)N2CCN(Cc3ccccc3)CC2)cc1[N+](=O)[O-]	15.3 µM (active)	–
C#CCNC(=O)COC(=O)c1ccc(S(C)(=O)=O)c([N+](=O)[O-])c1	–	inactive
O=C(COC(=O)c1ccc(F)c([N+](=O)[O-])c1)NC1C2CC3CC(C2)CC1C3 (stereo not given)	14.3 µM (active)	–
Cn1cccc1C(=O)NC(=O)COC(=O)c1ccc(S(C)(=O)=O)c([N+](=O)[O-])c1	38.4 µM (active)	–
Cc1ccccc1NC(=O)COC(=O)c1ccc(S(C)(=O)=O)c([N+](=O)[O-])c1	–	inactive
CS(=O)(=O)c1ccc(C(=O)OCC(=O)N2CCN(C3CCCCC3)CC2)cc1[N+](=O)[O-]	16.1 µM (active)	–
CS(=O)(=O)c1ccc(C(=O)OCC(=O)N2CCC(Cc3ccccc3)CC2)cc1[N+](=O)[O-]	8.2 µM (active)	–
C[S+](=O)([O-])c1ccc(C(=O)OCC(=O)N2CCN([S+](C)(=O)[O-])CC2)cc1[N+](=O)[O-]	–	inactive
CC1CCCCN1C(=O)COC(=O)c1ccc(S(C)(=O)=O)c([N+](=O)[O-])c1 (stereo not given)	11.5 µM (active)	–
C#CC1(NC(=O)COC(=O)c2ccc(S(C)(=O)=O)c([N+](=O)[O-])c2)CCCCC1	9.2 µM (active)	–
CS(=O)(=O)c1ccc(C(=O)OCC(=O)N2CC(=O)Nc3ccccc32)cc1[N+](=O)[O-]	3.8 µM (active)	–
CS(=O)(=O)c1ncc(C(=O)OCC(=O)NC2C3CC4CC(C3)CC2C4)cn1 (stereo not given)	3.2 µM (active)	–
CS(=O)(=O)c1ccc(-c2nnc(-c3ccccc3)o2)cc1[N+](=O)[O-]	–	inactive
CS(=O)(=O)c1ccc(C(=O)OCC(=O)N2CCN(CCC3CCCCC3)CC2)cc1[N+](=O)[O-]	7.6 µM (active)	–
CS(=O)(=O)c1ccc(C(=O)OCC(=O)Nc2ccc(OC(F)(F)F)cc2)cc1[N+](=O)[O-]	–	inactive

— PubChem BioAssay AID2490 (National Center for Advancing Translational Sciences (NCATS), 2010)
